Screening results (PubChem)
aGal spleen mod: inhibitors or activators of human alpha-galactosidase in spleen homogenate. P06280. human spleen homogenate, 4MU-alpha-Gal fluorescence, 40 min. Potency, µM (doses to about 80 µM), usual class: inhibitors. 240,000 tested, 0.008% active
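Human spleen homogenate (1 ug) as enzyme source, 4-methylumbelliferyl-alpha-D-galactopyranoside 1 mM final, citrate/phosphate pH 5.0 with 0.01% Tween-20. Compounds 40 min at 37C, NaOH/glycine stop; fluorescence Ex 365/Em 440, Hill-fit AC50.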
GLA inh pH 4.5: blocks human alpha-galactosidase A at pH 4.5. purified enzyme, 4-MU-alpha-Gal fluorescence, pH 4.5. activity change, negative = inhibition, % at 105 µM. AID 1467. 230,000 tested, under 10 active
PNC assembly inh: inhibitors of perinucleolar compartment assembly | PC3M PTB-GFP, PNC prevalence imaging, 16 h; stronger effect = lower value | activity change (PNC), negative = inhibition, % at 10 µM | 140,000 tested, 3.1% active;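 active = readout at or below -70, meaning at least 70% loss of cells showing the perinucleolar compartment, a nuclear body marking cancer cells; inconclusive = readout between -30 and a set limit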
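PC3M cells stably expressing PTB-GFP, 750–1000 cells/well, treated 16 h at 37 °C with compound (23 nl of library stock), in duplicate. After paraformaldehyde fixation and Hoechst stain, imaged at 20x; PNC prevalence scored by image analysis.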
HPGD inh: blocks human HPGD enzyme activity. purified HPGD, NADH fluorescence kinetic, PGE2 substrate. Potency, µM, most hits filed as inhibitors. 150,000 tested, 4.3% active. AID 894; active = well fitted inhibition curve with a large enough effect, not every such curve was filed as active; inconclusive = small, poorly fitted or top-dose-only effect, or another doubt; inactive = no such curve, though single readings can be large or run the other way
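NADH formation kinetics: reaction with 30 uM PGE2 and 1 mM NAD+ (final), 20 nM enzyme, Tris-HCl pH 8 with Tween 20, after 15 min compound preincubation at room temperature. Fluorescence change, last versus first of five reads.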
ALDH1A1 block: inhibitors of human aldehyde dehydrogenase 1A1; 220,000 tested, 7.3% active; Purified ALDH1A1, NADH fluorescence, propionaldehyde substrate; Potency, µM (highest dose often 75.3 µM), actives largely listed as inhibitors; P00352; active = well fitted inhibition curve with a large enough effect, not every such curve was filed as active; inconclusive = small, poorly fitted or top-dose-only effect, or another doubt; inactive = no such curve, though single readings can be large or run the other way
12-hLO inh: 12-hLO (ALOX12) enzyme inhibition | P18054 | purified 12-hLO, xylenol orange hydroperoxide absorbance | Potency, µM (top dose mostly 57.1 µM), actives largely listed as inhibitors | 150,000 tested, 0.12% active | AID 1452; also: nearly all actives have a fitted effect of over 55% in size
Target sequence (P18054 whole entry, looked up): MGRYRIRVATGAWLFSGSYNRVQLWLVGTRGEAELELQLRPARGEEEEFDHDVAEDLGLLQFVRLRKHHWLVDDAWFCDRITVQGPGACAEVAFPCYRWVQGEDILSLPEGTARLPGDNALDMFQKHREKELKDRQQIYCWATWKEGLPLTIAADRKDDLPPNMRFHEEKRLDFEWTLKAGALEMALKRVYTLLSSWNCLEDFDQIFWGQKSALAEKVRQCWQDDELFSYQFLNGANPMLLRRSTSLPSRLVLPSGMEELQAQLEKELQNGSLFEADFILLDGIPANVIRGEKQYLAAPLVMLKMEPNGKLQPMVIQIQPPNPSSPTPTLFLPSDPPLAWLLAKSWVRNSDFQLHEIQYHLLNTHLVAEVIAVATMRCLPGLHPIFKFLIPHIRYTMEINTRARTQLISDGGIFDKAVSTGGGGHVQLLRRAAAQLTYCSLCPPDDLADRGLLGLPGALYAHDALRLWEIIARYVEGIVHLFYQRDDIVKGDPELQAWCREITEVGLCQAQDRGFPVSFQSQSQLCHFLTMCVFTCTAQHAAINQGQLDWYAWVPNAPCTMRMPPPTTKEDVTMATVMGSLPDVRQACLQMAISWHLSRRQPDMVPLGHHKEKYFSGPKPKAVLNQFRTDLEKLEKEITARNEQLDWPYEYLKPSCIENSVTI
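Hydroperoxide formation by human 12-lipoxygenase from 40 uM arachidonic acid was followed colorimetrically via ferric-xylenol orange complex, using the 573/405 nm absorbance ratio. Enzyme concentration was 150 nM, with 30 min reaction at room temperature.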
Each line names hits and unclear results; the compound was inactive in the other large screens. Sampled rows, rich in hits. Any-hit rate of the full collection: about 10%. Unless noted, calls follow the shape of the dose curve; as a rule, active = well fitted curve in the direction sought with a large enough effect; inconclusive = small, poorly fitted or top-dose-only effect, or another doubt; inactive = no such curve, though single readings can be large; an effect the other way counts as inactive or inconclusive.

CCC(C)(NC(=O)c1ccc2c(c1)OCO2)C(=O)NC1CCCCC1 (stereo not drawn)	none (no result: PNC assembly inh, HPGD inh, 12-hLO inh)
CC1CCN(C(=O)CCCOc2ccc(Cl)cc2)CC1	HPGD inh 2.8µM, ALDH1A1 block inconclusive
Cc1ccc(C(=O)Nc2onc(C)c2C#N)cc1	ALDH1A1 block 25µM
Cc1cc(/C=c2/sc3nc4ccccc4n3c2=O)c(C)n1-c1ccccn1	ALDH1A1 block 13µM
CC(=O)c1cccc(NC(=O)COc2ccccc2)c1	PNC assembly inh inconclusive
c1ccc(C(NCc2cccnc2)(c2ccccc2)c2ccccc2)cc1	none (no result: GLA inh pH 4.5, PNC assembly inh, HPGD inh, ALDH1A1 block, 12-hLO inh)
COCCN=C1Sc2nc3ccc(C)cc3cc2CN1Cc1cccs1	none (no result: PNC assembly inh, HPGD inh, 12-hLO inh)
COc1ccc(CNC(=S)Nc2ccc(OC)cc2)cc1	ALDH1A1 block inconclusive
CCOCCCNC(=O)c1cc2c(=O)n3cccc(C)c3nc2n1C	PNC assembly inh -115.7, HPGD inh inconclusive, ALDH1A1 block inconclusive
COCCNC(=O)CN(C(=O)Cn1nnc2ccccc21)c1ccc(C)c(F)c1	PNC assembly inh -119
COc1ccc(C(=O)N2CCC[C@@]3(CCN(c4ncccn4)C3)C2)cc1	ALDH1A1 block inconclusive (no result: GLA inh pH 4.5, PNC assembly inh)
N#Cc1c(-c2ccncc2)c2c([nH]c1=S)CCCC2	HPGD inh 22µM, ALDH1A1 block inconclusive
COc1cc(OC)cc(-n2nnnc2SCC(=O)N2CCCC2)c1	PNC assembly inh inconclusive
O=C(NCCCN1CCOCC1)c1sc2cc([N+](=O)[O-])ccc2c1Cl	ALDH1A1 block 7.9µM (no result: PNC assembly inh, HPGD inh, 12-hLO inh)
Clc1cccc(Cl)c1CSc1nnc([C@@H]2CCCN2)o1	none (no result: PNC assembly inh, HPGD inh, ALDH1A1 block, 12-hLO inh)
Cc1onc(-c2ccccc2)c1CNS(=O)(=O)c1ccccc1[N+](=O)[O-]	ALDH1A1 block 13µM (no result: PNC assembly inh, HPGD inh, 12-hLO inh)
O=C(NCc1ccccc1)c1ccc2c(c1)C(=O)N(Cc1ccncc1)C2=O	ALDH1A1 block inconclusive
COC(=O)C(NC(=O)c1ccccc1)(Nc1nc(C)cs1)C(F)(F)F (stereo not drawn)	none (no result: HPGD inh)
O=C(NC1CCCCC1)C(c1ccco1)N(CCc1ccccc1)C(=O)C(F)(F)F (stereo not drawn)	ALDH1A1 block 32µM
COc1cccc(Cn2c(=O)cnc3cnc(Oc4ccccc4)nc32)c1	none (no result: GLA inh pH 4.5, PNC assembly inh, HPGD inh, 12-hLO inh)
COc1ccccc1C1=NNC(=Nc2cccc(S(=O)(=O)N(C)C)c2)SC1	ALDH1A1 block 35µM (no result: PNC assembly inh, HPGD inh, 12-hLO inh)
Cc1ccc(NC(=O)c2ccc(OC(=O)COc3cccc(Cl)c3)cc2)cc1	PNC assembly inh inconclusive
CN(C)/C=N/c1cc(=O)n(C)c(=O)n1Cc1ccccc1	none
O=C1c2cccnc2C(Nc2ccc(Br)cc2)N1Cc1cccs1 (stereo not drawn)	ALDH1A1 block 6.31µM (no result: PNC assembly inh, HPGD inh, 12-hLO inh)
CCOC(=O)C1=C(C)NC(=O)NC1c1ccc(OCC(N)=O)cc1 (stereo not drawn)	PNC assembly inh -100
Cc1noc(NC(=O)c2ccccc2Cl)c1C#N	none
COc1ccc(/C=C/C(=O)NCC2COc3ccccc3O2)cc1OC (stereo not drawn)	ALDH1A1 block inconclusive (no result: PNC assembly inh, HPGD inh, 12-hLO inh)
O=C(CSc1nc2ccc(NC(=O)CSc3nnnn3-c3ccccc3)cc2s1)Nc1ccccc1	HPGD inh inconclusive, ALDH1A1 block inconclusive
Nc1ncnc2c1ncn2CCOc1ccccc1	none
CCCCNc1nc(C)nc2c1nc(-c1ccccc1)n2CC1CCCN1CC (stereo not drawn)	HPGD inh inconclusive, ALDH1A1 block inconclusive (no result: PNC assembly inh)
CCC(=O)N(Cc1cc(=O)[nH]c2ccccc12)c1cccc(C)c1	HPGD inh inconclusive, ALDH1A1 block 40µM
O=C(CNc1ccc(Br)cc1)c1ccc(O)cc1	ALDH1A1 block 11µM (no result: PNC assembly inh, HPGD inh, 12-hLO inh)
CSc1cccc(NC(=O)COc2ccccc2)c1	HPGD inh 18µM, ALDH1A1 block inconclusive
O=C(Cc1coc2cc3c(cc12)CCC3)NC1CCCCCCC1	HPGD inh 14µM
Cc1nn(Cc2ccccc2)c(Cl)c1/C=C/C(=O)OCC(=O)N(C)C1CCS(=O)(=O)C1 (stereo not drawn)	none (no result: PNC assembly inh, HPGD inh, 12-hLO inh)
CCC(Sc1nc2cc3c(cc2c(=O)n1Cc1ccco1)OCO3)C(=O)NCCOC (stereo not drawn)	ALDH1A1 block 2.2µM
Cc1cc2cc(C(c3nnnn3C3CCCC3)N(Cc3cccnc3)Cc3ccco3)c(=O)[nH]c2cc1C (stereo not drawn)	HPGD inh inconclusive, ALDH1A1 block 14µM
COCCn1nnnc1CN1CCSCC1	none (no result: PNC assembly inh, HPGD inh, 12-hLO inh)
Cc1cc(C2C(=O)CC(=O)CC2c2ccccc2)on1 (stereo not drawn)	ALDH1A1 block 10µM, 12-hLO inh inconclusive
O=C(NC(NC(=S)Nc1ccc(Cl)cc1Cl)C(Cl)(Cl)Cl)c1cccc([N+](=O)[O-])c1 (stereo not drawn)	ALDH1A1 block 18µM, 12-hLO inh inconclusive
CCOC(=O)C1=C(C)NC(=O)NC1c1ccc2c(c1)OCCO2 (stereo not drawn)	PNC assembly inh -100
CC1Cc2ccccc2N1C(=O)CSC1=NCCS1 (stereo not drawn)	ALDH1A1 block inconclusive
O=S(=O)(N/N=C\c1ccc(-c2ccccc2Cl)o1)c1ccccc1	PNC assembly inh inconclusive, HPGD inh 15.8µM
O=C(Cc1cccs1)Nc1ccc(S(=O)(=O)N2CCCC2)cc1	ALDH1A1 block 12.6µM (no result: PNC assembly inh, HPGD inh, 12-hLO inh)
COc1ccc(Cl)cc1NC(=O)C1CCCN(S(=O)(=O)c2cccc3nonc23)C1 (stereo not drawn)	PNC assembly inh -100
COc1ccc(-c2nc(C(=O)N3CCN(C)CC3)sc2-c2ccc(OC)cc2)cc1	aGal spleen mod inconclusive, HPGD inh inconclusive, ALDH1A1 block inconclusive (no result: PNC assembly inh)
Cc1ccc(Nc2ccc(NCc3ccccc3)nn2)cc1C	none
NNC(=O)c1cccc(COc2ccccc2Br)c1	ALDH1A1 block 3.55µM
